Results filed as inconclusive are left out. The source made the active and inactive calls. Calls follow the shape of the dose curve; as a rule, active = well fitted inhibition curve with a large enough effect; inconclusive = small, poorly fitted or top-dose-only effect, or effect the other way; inactive = no such curve, though single readings can be large or run the other way.

The test is described as follows: Confirmation Concentration-Response Assay for Inhibitors of the ERK Signaling Pathway using a Homogeneous Screening Assay. As to conditions: HEK293 cells, hormone-stimulated phospho-ERK AlphaScreen; series mostly up to 40.9 µM. An excerpt: qHTS Assay for Inhibitors of the ERK Signaling Pathway using a Homogeneous Screening Assay
NIH Chemical Genomics Center [NCGC]
NIH Molecular Libraries Screening Centers Network [MLSCN]
Assay Submitter (PI): Dr. Wei Zheng, NCGC/NIH
The Ras/extracellular-signal-regulated kinase (ERK) mitogen activated protein (MAP) kinase signaling pathway (ERK1/2 cascade) plays is a key role in transmitting signals from the cell surface to the nucleus (Nishida and Gotoh 1993; Chang and Karin, 2001). The cascade is initiated by the small G-protein Ras, which recruits Raf […], where activation occurs. Alternatively, this pathway can be activated by elevating intracellular cAMP.
Activation of the ERK pathway is essential in increased cell division and cell survival. Sustained and constitutive activation of the ERK pathway, however, has been linked to uncontrolled cell proliferation, increased cell survival, and tumor progression. Thus, the ERK has been as an attractive target for cancer chemotherapy in the past few years (Sebolt-Leopold and Herrera, 2004). Given its physiological and pathological importance, assessment of ERK phosphorylation has been broadly performed in both basic research and drug discovery. Most assays for the measurement of ERK phosphorylation use the antibody-based detection methods, such as western blot and ELISA. These assays require multiple reagent additions with cell wash steps and are not suitable for high-throughput screening.
The current cell-based ERK phosphorylation assay was performed using AlphaScreen platform. AlphaScreen is a two bead-based proximity-dependent chemical energy transfer luminescent assay platform. The assay reagents (ERK SureFire(TM) kit) were supplied from TGR BioSciences (Australia). In the presence of specific antibodies, phosphorylated ERK will bring "donor" and "acceptor" beads to a proximity range (<200 nm), and subsequently lead a chemical luminescent reaction upon exciting donor beads with 680 nm laser. To exclude the assay-related false positives, we used a biotinylated rabbit IgG to perform counter-screen. The biotinylated antibody mimics the phosphorylated ERK1/2 for bringing streptavidin coated beads and protein-A coated beads to a proximity range for the AlphaScreen detection.
NCGC Assay Protocol Summary:
HEK293 cells stably expressing type-1 vasopressin receptor (V1b) were maintained in DMEM medium (Invitrogen, Carlsbad, CA) at 37C under a humidified atmosphere containing 5% CO2 and 95% air. The medium contained 10% FBS, 2 mM L-glutamine, non-essential amino acid, pyruvate and 50 U/ml penicillin and 50 ug/ml streptomycin (Invitrogen). The aliquots of frozen cells were stored at -135C and used for the compound screening. All compounds were screened as titrations from 0.6 nM to 46 uM final concentration. Vasopressin was used to stimulate the ERK phosphorylation pathway. The ERK phosphorylation in cells was determined using an AlphaScreen assay kit provided by PerkinElmer. Data were normalized to the controls for basal activity (DMSO only) and 100% activation (25 nM vasopressin). AC50 values were determined from concentration-response data modeled with the standard Hill equation.
(1) Seed 4 ul/well of resuspended frozen HEK293 cells containing 2000 cells in white 1536-well plates for overnight with 1% FBS at 37C under a humidified atmosphere containing 5% CO2 and 95% air.
(2) Add 23 nL compounds in DMSO solution. The final titration was 0.6 nM to 46 uM.
(3) Incubate at 37C for 30 min.
(4) Dispense 0.5uL vasopressin (25 nM in final)
(5) Incubate at 37C for 5 min.
(6) Dispense 0.5uL of 1:2 diluted 5x lysis buffer.
(7) Incubate at 37C for 10 min.
(8) Dispense 1.5uL of mixture of activation buffer and reaction buffer with AlphaScreen beads (streptavidin donor beads and protein-A acceptor beads, 10 ng/well for each).
(9) Incubate at room temperature for 5 hr.
(10) Detect the assay plate in an EnVision plate reader (PerkinElmer) using the AlphaScreen detection mode.
[…]
Consider `N#CC(C#N)=c1ccc2c(c1)N1C3=C(CCCC3)CC3CCCCC31N=2` (stereo not given), for which the Potency is 5.01 µM (active).
For the compound `O=C(c1cccs1)c1no[n+]([O-])c1C(=O)c1cccs1`, the Potency was 2 µM (active).
On to `COc1cccc(/C=N/Nc2cc(-n3nc(C)cc3-c3ccccc3)ncn2)c1O`, for which the Potency result was “inactive”.
Under `CCCC(=O)N1CCN(c2ccc(NC(=O)c3cc4ccccc4o3)cc2Cl)CC1` stands 7.94 µM (active); under `COc1ccc(N=C2C(=Nc3ccc(OC)cc3)N(c3ccccc3)C(=S)N2C(=O)c2ccc(Cl)cc2)cc1`, 3.16 µM (active).
With `COc1ccc(C(=O)OC(COc2ccccc2)Cn2ccnc2)cc1` (stereo not given), the Potency was 15.8 µM (active).
Consider `CCC(=O)N1CCN(c2ccc(NC(=O)c3cc4ccccc4o3)cc2Cl)CC1`, for which the Potency is 12.6 µM (active).
Regarding `COc1ccc(CNc2ncnc3ccc(-c4cccc(NS(C)(=O)=O)c4)cc23)c(OC)c1`, the Potency was 15.8 µM (active).
As to `C=C[C@@]1(C)CC(=O)[C@@]2(O)[C@@]3(C)[C@@H](O)CCC(C)(C)[C@@H]3[C@H](OC(=O)CCN(C)C)[C@H](OC(C)=O)[C@@]2(C)O1`, the Potency is 0.282 µM (active).
Regarding `COc1ccc(N=C2C(=Nc3ccc(OC)cc3)N(c3ccc(OC)cc3)C(=S)N2C)cc1`, the Potency was 15.8 µM (active).
For `CCOC(=O)c1ccc(NC(=O)c2cccc(S(=O)(=O)N3CCOCC3)c2)cc1` the value was 25.1 µM (active); for `O=C(Nc1nc(-c2ccccc2)cs1)c1ccc(N2CCOCC2)c([N+](=O)[O-])c1`, 7.08 µM (active).
Consider `CS(=O)(=O)CCNCc1nc(-c2ccc3ncnc(Nc4ccc(OCc5cccc(F)c5)c(Cl)c4)c3c2)cs1`, for which the Potency result was “inactive”.
For `COc1ccc(CC(=O)Nc2cccc(-c3nnc(-c4ccc(C)cc4)o3)c2)cc1OC` the value was 5.62 µM (active); for `C=C[C@@]1(C)CC(=O)[C@@]2(O)[C@@]3(C)[C@@H](O)CCC(C)(C)[C@@H]3[C@H](O)[C@H](OC(C)=O)[C@@]2(C)O1`, “inactive”; for `Cc1noc(NS(=O)(=O)c2ccc(NC(=O)COc3ccc(Cl)cc3Cl)cc2)c1C`, “inactive”.
For `CCCN1C(=O)/C(=C2/C=Cc3ccccc3N2CC)SC1=S`, the Potency was 11.2 µM (active).
`Cc1cccc(CNc2ncnc3ccc(-c4cccnc4)cc23)c1`: the Potency is 12.6 µM (active).
Under `COc1ccc(C(=O)Nc2ccc(-c3ccc(C)o3)cc2)cc1S(=O)(=O)N1CCOCC1` stands 10 µM (active); under `O=C1c2ccccc2C(=O)c2c1cccc2N1CCCC1`, 17.8 µM (active).
Under `O=C1c2ccc(O)c(O)c2C(=O)c2c(O)ccc(O)c21` stands “inactive”; under `O=C(Nc1nccs1)c1cc2sccc2n1Cc1ccc(F)cc1`, “inactive”.
For the compound `COC(=O)c1cc(-c2ccc(OC)c(OC)c2)on1`, the Potency is 7.08 µM (active).
`COc1ccc2[nH]cc(CCNc3ncnc4ccc(-c5ccc(C(=O)N(C)C)cc5)cc34)c2c1`: the Potency was 31.6 µM (active).
Take `CC(/C=C/c1ccccc1)=N\Nc1ccccc1[N+](=O)[O-]`: the Potency entry was “inactive”.
As for `Cc1sc2ncnc(Nc3ccccc3)c2c1C`, the Potency entry was “inactive”.
With `CCN(C1CCCCC1)S(=O)(=O)c1ccc(S(=O)(=O)NCc2ccncc2)cc1`, the Potency result was “inactive”.
For `CC1(C)OC(c2ccccc2)=C/C(=C/C=C2C(=O)c3ccccc3C2=O)O1` the value was 14.1 µM (active).
As for `Cc1nc2ccccc2c2oc(C(=O)N3CCc4ccccc4C3)cc12`, the Potency is 25.1 µM (active).
`C/C(=N\Nc1nnc(-c2ccccc2)c(-c2ccccc2)n1)c1cccc([N+](=O)[O-])c1`: the Potency result is “inactive”.
As for `COc1ccc(C2=Nn3c(nnc3-c3ccccc3OC)SC2)cc1OC`, the Potency was 2.24 µM (active).
Consider `Cn1c(=O)cc(Nc2ccccc2)c2c(=O)n(-c3ccccc3)c(=O)n(-c3ccccc3)c21`, for which the Potency is 8.91 µM (active).
Consider `N#CC(=C(/N)Sc1ccccc1N)/C(C#N)=C(/N)Sc1ccccc1N`, for which the Potency was 0.501 µM (active).
`Cn1nc(-c2ccc(Cl)cc2)nc2c(=O)n(C)c(=O)nc1-2`: the Potency result was “inactive”.
With `CN(C)c1ccc(Nc2c3c4c(cccc4n(C)c2=O)C(=O)c2ccccc2-3)cc1`, the Potency is 14.1 µM (active).
In the case of `COc1ccc(C(=O)Nc2cccc(C(C)=O)c2)cc1S(=O)(=O)N1CCOCC1`, the Potency result is “inactive”.
For `CCCNc1ncnc2sc(C)c(C)c12` the value was “inactive”; for `c1ccc(-c2csc(-c3nc4ccccc4[nH]3)n2)cc1`, 35.5 µM (active); for `C=CS(=O)(=O)c1ccc(Oc2ccc(S(=O)(=O)C=C)cc2)cc1`, 7.08 µM (active).
For `O=C(Nc1ccc(N2CCN(C(=O)c3ccccc3)CC2)cc1)c1cc2ccccc2o1`, the Potency is 12.6 µM (active).

The record behind these values is PubChem BioAssay AID1724 (National Center for Advancing Translational Sciences (NCATS), 2009).
